Pf growth 96h: P. falciparum growth inhibition at 96 hour, primary screen for plastid delayed-death inhibitors; P. falciparum luciferase reporter growth, 96 h; Potency, µM (highest dose often 28.7 µM), usual class: inhibitors; 6.9% of 320,000 active; active = well fitted inhibition curve with a large enough effect; inconclusive = small, poorly fitted or top-dose-only effect, or another doubt; inactive = no such curve, though single readings can be large or run the other way
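Infected RBCs, 2% Hct / 0.05% parasitemia final; luciferase-reporter P. falciparum; cpd 96 h, 37 C, 5% CO2; luciferase detection reagent; luminescence.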
Pf growth 48h: P. falciparum growth inhibition at 48 hours (one generation). P. falciparum luciferase growth in erythrocytes, 48 h. Potency, µM (highest dose often 28.7 µM), usual class: inhibitors. 5.9% of 310,000 active. AID 504832; active = well fitted inhibition curve with a large enough effect; inconclusive = small, poorly fitted or top-dose-only effect, or another doubt; inactive = no such curve, though single readings can be large or run the other way
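Luciferase-expressing P. falciparum in infected erythrocytes (2% hematocrit, 0.1% parasitemia final) in RPMI 1640/0.5% Albumax were exposed to compound for 48 hours at 37 C, 5% CO2; growth read as luminescence.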
SARS PLpro yeast: blocks SARS-CoV papain-like protease in a yeast assay. Potency, µM (series often up to 32.9 µM), most hits filed as activators. S. cerevisiae expressing SARS-CoV PLpro, growth rescue. 0.19% of 330,000 active. AID 485353; note: nearly all actives have a fitted effect of over 55% in size
CHX counter: counter-screen hit for Shiga toxin inhibitors, cycloheximide; max response, %; 12% of 300,000 active; cell reporter, cycloheximide protein synthesis inhibition counterscreen; in the data active = max response mostly above about 13%, no sharp cut-off; inactive = mostly below about 14%; note: read at 38.3 µM for the half of the compounds with a filed dose
NS1 function inh: influenza NS1 inhibition. 0.4% of 270,000 active. Potency, µM (highest dose often 46.1 µM); note: actives are rising curves; nearly all actives have a fitted effect of over 50% in size
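Recovery from NS1-induced slow growth read by OD600 in budding yeast switched to galactose assay medium (pH 6.0, -URA) at 1:100 dilution. Compound 23 nl per well; the matching strain lacking NS1 serves as control.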
Shiga inhibitor: blocks Shiga toxin action in Vero cells. AID 2315. 9.2% of 290,000 active. Vero cells, Shiga toxin protein synthesis inhibition reporter. inhibition, % at 38.7 µM; in the data active = inhibition mostly above about 28%, no sharp cut-off; inactive = mostly below about 43%
A number is an active result; n = inactive; u = inconclusive; x = not tested or not shown; + = active, no number; [ ] = dose if it differs, or a comment. In the library only some 21% were active in any assay of this set; here they are far more common. Unless noted, calls come from the whole dose curve.

SMILES	Pf growth 96h	Pf growth 48h	SARS PLpro yeast	CHX counter	NS1 function inh	Shiga inhibitor
Cc1onc(-c2ccccc2)c1NC(=O)Nc1ccc(OC(F)F)cc1	4.65µM	6.57µM	n	n	n	n
Fc1ccc(N/N=C/c2ccncc2)c(F)c1	n	n	n	39.9	n	50.0
Cc1ccc2nc(NC(=O)c3cccc(-c4cc5ccccc5oc4=O)c3)sc2c1	n	n	n	n	n	n
C/C(=N\O)c1c(O)cc(-c2ccccc2)n(-c2ccccc2)c1=O	n	n	n	n	n	n
COc1ccc(N(CC(=O)N2CCC(Cc3ccccc3)CC2)S(C)(=O)=O)cc1	n	n	n	n	n	n
COc1ccccc1N1CCN(C(=O)c2ccccc2NC(=O)C2CCCCC2C(=O)O)CC1 (stereo not drawn)	7.4µM	n	n	n	n	n
Cc1ccc(S(=O)(=O)N2CCN(C(=O)Cn3nc(C(=O)O)c4ccccc4c3=O)CC2)cc1	n	n	n	n	n	n
Clc1cccc(NCc2ccccc2)n1	n[5.75 µM]	n	n	n	n	n
COc1ccc(-c2cc(C(=O)N3CCN(S(=O)(=O)c4ccccc4)CC3)[nH]n2)cc1	n	u	n	5.9	n	n
O=C(CC(c1ccco1)S(=O)(=O)c1ccccc1)c1ccc(F)cc1 (stereo not drawn)	x	n	n	25	n[9.22 µM]	39
CN(C)CCNC(=O)/C(=C/c1ccc(-c2cccc([N+](=O)[O-])c2)o1)NC(=O)c1ccccc1	u	13µM	n	n	n	n
O=C(O)CCN1C(=O)C2CCCCC2C1=O (stereo not drawn)	0.738µM	x	n	n	n	n
Cc1cccc(N2CCN(C(=O)c3cccc(N4C(=O)C5CC=CC(C)C5C4=O)c3)CC2)c1C (stereo not drawn)	u	x	n	n	n	n
O=[N+]([O-])c1ccc2nc(-c3ccc(Cl)cc3)[nH]c2c1	n	u	n	91.5	n	+
COC(=O)[C@@H](NC(=O)c1ccc2c(c1)S(=O)(=O)c1ccccc1C2=O)C(C)C	n	n	n	n	n	n
CCCCNc1c(-c2ccc(OC)c(SC3CCCCC3)c2)nc2cnccn12	9.3µM	10µM	n	x	x	x
O=C(COc1ccc(S(=O)(=O)N2CCCC2)cc1)NCc1ccco1	n	x	n	n	n	n
CC(CN1CCCCC1)OC(=O)/C=C/c1ccccc1 (stereo not drawn)	u	n	n	n	n	n
Cc1[nH][nH]c(=O)c1C=NCc1cccs1	n	n	n	n	x	n
O=S(=O)(c1cccs1)N1CCCc2cccc(O)c21	n	x	n	54	n	80
CN(C)S(=O)(=O)n1cnc(C(CCO)c2ncn(S(=O)(=O)N(C)C)c2CCCO)c1 (stereo not drawn)	n	n	n	x	x	x
CCSc1nnc(-c2cccnc2)n1-c1ccc(C)c(Cl)c1	4.7µM	x	n	n	n	n
CS(=O)(=O)N(CCc1ccccc1)CC(=O)NCC1CCCO1 (stereo not drawn)	n	n	n	n	n	n
C=CCCN(Cc1ccccc1)S(=O)(=O)c1cc(Br)ccc1Br	n	13.1µM	n	x	x	x
Cc1ccc(C(=O)O/N=C(\N)c2ccc(Br)cc2)cc1	n	x	n	33	n	60
SMILES	Pf growth 96h	Pf growth 48h	SARS PLpro yeast	CHX counter	NS1 function inh	Shiga inhibitor
O=C(Cc1cccs1)NCc1ccccc1	u	n	n	n	n	n
CCN(CC)C(=O)c1ccc(NC(=O)c2ccc(-c3nn(C)c(=O)c4ccccc34)cc2)cc1	10µM	n	n	n	n	n
COc1ccc(C(=O)CN2C(=O)NC3(CCCc4ccccc43)C2=O)cc1OC (stereo not drawn)	1.31µM	8.28µM	n	n	n	n
CC1C/C(=N\NC(=O)c2ccc(NS(=O)(=O)c3ccc(Br)cc3)cc2)CC(C)(C)C1 (stereo not drawn)	u	n	n	n	n	16.8
Cn1ccnc1C(=O)c1ccc(S(=O)(=O)N2CCCC2)cc1	n	n	n	13.8	n	n
C/C(CC(=O)NC1CCCCC1)=N\NC(=O)c1ccccn1	n	n	n	38.5	n	63.9
FCCCOc1ccc(-c2nccc(-c3ccc(F)cc3)n2)cc1	n	n	n	n	n	n
COc1ccc(C2(C(=O)N3CCCC3)CCOCC2)cc1OC	n	n	n	n	n	n
Cc1ccccc1S(=O)(=O)Cc1ccc(C(=O)NCc2ccccc2)o1	u	n	n	n	n	n
O=S1(=O)c2ccccc2C(CCO)N1Cc1ccccc1 (stereo not drawn)	n	n	n	n	n	n
Cn1c(Br)nc2c1c(=O)n(CC(O)COc1ccccc1)c(=O)n2C (stereo not drawn)	n	n	n	n	n	n
Cn1ncc(C#N)c1NC(=O)c1nn2cccnc2c1Cl	4.65µM	n	n	n	n	n
O=C(CCCn1cc([N+](=O)[O-])cn1)Nc1cccnc1	n	n	n	n	n	n
CC1CN(S(=O)(=O)c2ccc(NC(=O)c3cc(-c4ccccc4O)n[nH]3)cc2)CC(C)O1 (stereo not drawn)	0.93µM	1.7µM	n	n	x	n
COc1ccccc1C(=O)C1CCCN(Cc2cccc(OCCO)c2)C1 (stereo not drawn)	n	n	n	n	n	n
Cc1ccc(NC(=S)/C(=C(\[O-])c2ccc(C)c([N+](=O)[O-])c2)[n+]2ccccc2)cc1C	n	u	n	70	n	149
N/C(=N\OC(=O)C12CC3CC(CC(C3)C1)C2)c1ccncc1	u	10.4µM	n	n	n	n
COc1ccc(C2=NCCn3cccc32)c(OC)c1	u	n	n	n	n	n
CC1CCCN(C(=O)c2ccc3ncsc3c2)C1 (stereo not drawn)	n	n	n	x	x	x
CCOc1ccc(Cn2c(=O)oc3ccccc32)cc1	u	n	n	n	n	n
NC(=O)c1ccsc1NC(=O)COC(=O)Cc1ccccc1Cl	n	u	n	x	x	x
COc1ccccc1NS(=O)(=O)c1cccc(C(=O)N/N=C/c2ccc([N+](=O)[O-])o2)c1	1.7µM	1.9µM	n	x	x	x
COc1ccc(Nc2c3c(nc4ccc(C)cc24)CCC3)cc1	n	8.28µM	n	n	n	n
COc1ccc(S(=O)(=O)N2CCC3(CC2)OCCN3S(=O)(=O)c2ccc(OC)cc2)cc1	9.3µM	u	n	x	x	x
C=CCn1c(SCC(=O)NCC)nnc1-c1cc2c(s1)CCC(CC)C2 (stereo not drawn)	n	n	n	42	n	94
SMILES	Pf growth 96h	Pf growth 48h	SARS PLpro yeast	CHX counter	NS1 function inh	Shiga inhibitor
Cc1cc(C(=O)Nc2ccc3c(c2)OCCO3)co1	n	n	n	57	n	76
CC(C)c1ccc(NC(=S)Nc2ccc3cn[nH]c3c2)cc1	n	n	n	22	x	73
O=C(N/N=C/c1ccccn1)c1ccncc1	n	n	n	52	n	97
COc1cc2c(Nc3ccc(Br)cc3F)ncnc2cc1OCC1CCN(C)CC1	1.51µM	0.675µM	x	x	x	x
Cc1ccc2nc(COC(=O)CNC(=O)c3ccccc3)cn2c1	n	n	n	x	x	x
O=C(Nc1ccc(NC(=O)c2cccs2)cc1)c1ccc2c(c1)OCO2	n	n	n	n	n	n

Assay outcomes as filed in PubChem BioAssay.
